From PubChem
A selection: hits, their analogues and other compounds. The true share with any hit is near 19%.
DT40 TDP1 CPT = DT40-hTDP1 cell growth loss with CPT | Potency, µM (titrated, usually from 46.2 µM), for the others: at the highest dose activity change, negative = growth inhibition, most hits filed as inhibitors | chicken DT40 Tdp1-/-;hTDP1 cells + 20 nM CPT, ATP luminescence, 48 h | actives 12% (n = 420,000); also: potency is read from the fitted curve at half-maximal effect; % is scaled to controls: 0 for no effect and ±100 for the full control effect; nearly all actives have a fitted effect of over 55% in size
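Cell growth measured by CellTiter-Glo luminescence after a minimum 48 h, 37 C compound exposure with 20 nM CPT in Tdp1-knockout DT40 cells stably expressing hTDP1, seeded 400/well; qHTS titration format.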
TGFb SMAD3 inh = blocks TGF-b signaling. HepG2 CAGA-GFP TGF-b/SMAD3 reporter, GFP fluorescence, 18 h; TGF-beta stimulated, 500 pg/mL final. Potency, µM (highest dose often 46.1 µM), without a hit: top-dose activity, negative = inhibition, hits mostly inhibitors. actives 1.2% (n = 410,000). AID 588855; also: potency is read from the fitted curve at half-maximal effect; % is scaled to controls: 0 for no effect and ±100 for the full control effect; nearly all actives have a fitted effect of over 65% in size
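HEPG2 CAGA-GFP reporter cells (1000/well, DMEM with 1% FBS) received compounds, then recombinant TGF-beta at 500 pg/mL final for 18 hours at 37 degrees C. Per-cell GFP summed per well was normalised to unstimulated and stimulated DMSO controls before curve fitting.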
IL1B secr inh = inflammasome signaling inhibition, IL-1 beta readout | THP-1 LPS/ATP IL-1B secretion, AlphaLISA, 16 h; active compounds read low | activity change, % at 57.5 µM | actives 4.7% (n = 360,000); in the data active = activity change below about -50%; inconclusive = mostly about -30% to -49%; also: % is scaled to controls: 0 for no effect and ±100 for the full control effect
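THP-1 cells pretreated 1 hr with compounds (up to 57.5 uM final), then stimulated with LPS (250 ng/mL final) plus ATP (1.25 mM final); secreted IL-1B measured by AlphaLISA after 16 hr, decreased signal indicating inhibition.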
S-ASM inh = blocks human secretory acid sphingomyelinase | actives 0.006% (n = 340,000) | placental ASM, HMU-PC fluorogenic substrate, 60 min | AID 504937 | Potency, µM (series often up to 57.5 µM), without a hit: top-dose activity change, negative = inhibition, hits mostly inhibitors | P17405; also: potency is read from the fitted curve at half-maximal effect
Target sequence (P17405 47-631 limits assumed): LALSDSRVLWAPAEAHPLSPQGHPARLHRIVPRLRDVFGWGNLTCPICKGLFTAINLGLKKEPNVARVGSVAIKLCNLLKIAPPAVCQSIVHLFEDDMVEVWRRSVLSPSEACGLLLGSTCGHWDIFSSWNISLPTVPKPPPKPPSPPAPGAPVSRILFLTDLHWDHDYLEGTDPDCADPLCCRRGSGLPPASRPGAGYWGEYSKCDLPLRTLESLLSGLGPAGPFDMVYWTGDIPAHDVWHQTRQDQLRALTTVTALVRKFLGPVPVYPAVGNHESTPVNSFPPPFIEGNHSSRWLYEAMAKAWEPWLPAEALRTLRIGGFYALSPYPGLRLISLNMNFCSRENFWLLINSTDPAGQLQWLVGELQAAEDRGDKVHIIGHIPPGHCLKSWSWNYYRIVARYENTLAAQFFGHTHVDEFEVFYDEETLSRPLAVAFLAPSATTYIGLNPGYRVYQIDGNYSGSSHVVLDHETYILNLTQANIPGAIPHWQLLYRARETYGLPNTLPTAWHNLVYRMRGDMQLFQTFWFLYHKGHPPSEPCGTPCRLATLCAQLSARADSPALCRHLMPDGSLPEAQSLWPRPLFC
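Fluorescence read-out (Ex 386 nm, Em 447 nm) after stopping the reaction at pH 10. Enzyme: ASM from human placenta; substrate HMU-PC0, 9 uM final; 60 min, 37 °C. Compound preincubation 10 min, ambient temperature.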
TDP1 cell noCPT = qHTS for Inhibitors of human tyrosyl-DNA phosphodiesterase 1 (TDP1): qHTS in cells in absence of CPT; DT40 Tdp1-/- hTDP1 cells, no CPT, ATP luminescence, 48 h; Potency, µM (top dose mostly 46.2 µM), inactives show at the highest dose activity change, negative = growth inhibition, most hits filed as inhibitors; actives 15% (n = 420,000); AID 686978, 2013; also: potency is read from the fitted curve at half-maximal effect; % is scaled to controls: 0 for no effect and ±100 for the full control effect; nearly all actives have a fitted effect of over 55% in size
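Chicken DT40 Tdp1-/- cells stably complemented with human TDP1 were seeded at 400 cells/well with DMSO in place of 20 nM camptothecin. After compound pinning, cells grew at least 48 hr at 37 °C; viability read by CellTiter-Glo luminescence.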
HepG2 viability = kills HepG2 cells in TGF-b inhibitor counter-screen. HepG2 CAGA-GFP viability, ATP luminescence, 18 h. Potency, µM (highest dose often 46.1 µM), for inactives: at the highest dose activity change, negative = cytotoxicity, usual class: cytotoxic. actives 0.76% (n = 410,000). AID 588856; also: potency is read from the fitted curve at half-maximal effect
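CellTiter-Glo luminescence gave cytotoxicity after 18 hours at 37 degrees C. The cells were HepG2 CAGA-GFP in 1% FBS DMEM, stimulated with 500 pg/mL TGF-beta after compound addition. %Activity was normalised to no-cell wells (complete cell-killing) and DMSO (no toxicity), and curves were fitted and classified.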
* hit, by the source's call; i = inactive; ? = inconclusive; . = no result given; ! = not active in a repeat; [ ] = another dose, or the depositor's remark. Unless noted, calls follow the shape of the dose curve; as a rule, active = well fitted curve in the direction sought with a large enough effect; inconclusive = small, poorly fitted or top-dose-only effect, or another doubt; inactive = no such curve, though single readings can be large; an effect the other way counts as inactive or inconclusive.

SMILES | DT40 TDP1 CPT | TGFb SMAD3 inh | IL1B secr inh | S-ASM inh | TDP1 cell noCPT | HepG2 viability
COc1ccc(-n2ccsc2=S)cc1 | 0.1% | -1.2% | 5.9 | 4.1% | -16.3% | -0.1%
CCc1nc2ccc(C(=O)NCc3ccccc3OC)cn2c1N(C)C(=O)Cc1ccccc1 | ? | 0.0% | 7.2 | . | ? | -1.8%
COc1ccc(/C=C/C(=O)CC(=O)/C=C/c2cccc(O)c2OC)cc1O | 6.64µM* | . | . | . | 2.97µM* | .
COCCNC(=O)CCCn1c(=O)[nH]c2ccsc2c1=O | -1.0% | 0.1% | . | . | -9.4% | -21.1%
C[C@@H](C(=O)Nc1ccc2ccccc2c1)[C@H]1C[C@]1(C)[C@H](N)c1ccccc1 | . | -20.2% | . | . | . | -6.7%
CCCn1c(-c2ccc(OC)cc2)nc2ccccc21 | 2.59µM* | -3.3% | -17.5 | -1.4% | 3.66µM* | -3.8%
O=C(Nc1ccccc1)Nc1nnc(-c2ccccc2)o1 | 29.1µM* | 3.5% | -102.3* | -4.9% | ? | -17.4%
CCOC(=O)c1cc(C(=O)NC(C)c2ccccc2)c(=O)[nH]c1C (centres undefined) | -12.4% | 3.2% | 7.4 | 4.8% | -25.6% | 3.7%
O=C(Cn1nnnc1-c1ccccc1F)Nc1ccc(OC(F)(F)F)cc1 | -26.9% | 0.0% | . | . | ? | -10.3%
Cc1ccccc1-c1noc(-c2ccc(N3CCN(C)CC3)c([N+](=O)[O-])c2)n1 | 16.4µM* | ? | . | . | 13µM* | 18.1%
Cc1ccccc1Cn1nnc2c(=O)[nH]c(C3CCN(C(=O)c4ccccc4Cl)CC3)nc21 | 16.4µM* | ? | . | . | 25.9µM* | -17.4%
CC(C)c1ccc(NC(=O)C(c2ccccc2)N2CCN(C(=O)c3ccco3)CC2)cc1 (centres undefined) | ? | -5.7% | ? | -4.5% | 18.4µM* | -18.8%
CN1CCC(=O)N([C@H](CSc2ccccc2)c2ccccc2)CC1 | ? | -0.4% | 3.5 | -0.7% | 17.8µM*! | -52.5%
COc1cccc(NC(=O)CCNC(=O)C2CCN(S(=O)(=O)c3ccc(F)cc3)CC2)c1 | -13.7% | 10.1% | -0.7 | -0.3% | -1.1% | -3.5%
CCOC(=O)c1c(NC(=O)c2cc(-c3ccc(Br)cc3)on2)sc(C)c1C | -3.5% | 0.2% | . | . | 2.4% | -0.3%
Cc1cc(Cl)ccc1NC(=S)NCc1cccs1 | -4.5% | -9.1% | 0.0 | -0.9% | ? | -19.2%
CC(=O)Nc1cccc(NC(=O)CSc2nc(=O)n3cccc(C)c3n2)c1 | -7.8% | 0.0% | -5.1 | 1.8% | 1.5% | -0.3%
CCCN(CCC)S(=O)(=O)c1ccc(C(=O)OCCN2C(=O)c3cccc4c(N5CCOCC5)ccc(c34)C2=O)cc1 | ? | 15.7% | 43.5 | -1.7% | ? | -2.2%
O=C(CSc1nc2ccccc2nc1Cc1ccccc1)Nc1ccccc1C(F)(F)F | -22.9% | 1.9% | . | . | -12.3% | -3.3%
Cc1ccc(-n2cnc3sc(C)c(C)c3c2=O)cc1 | -13.1% | 14.1% | -15.7 | 3.6% | -18.9% | -1.0%
C[C@@H]1CN([C@H](C)CO)C(=O)CCCn2nncc2CO[C@@H]1CN(C)S(=O)(=O)c1ccc(Cl)cc1 | -21.4% | -4.6% | 3.7 | . | -7.7% | 1.4%
CSc1ccccc1NC(=O)C1(C)CCN1C(=O)CCC1CCCC1 (centres undefined) | ? | ? | 9.8 | . | ? | -22.8%
Cc1cc(O)c(S(=O)(=O)c2ccccc2)c(C)c1NS(=O)(=O)c1ccccc1 | -25.1% | ? | 52.3 | -22.7% | ? | 0.0%
CSc1ccccc1OCc1cc(C(=O)N(C)Cc2cnccn2)no1 | -6.2% | -9.0% | -12.0 | 0.3% | 11.1% | -15.4%
CC(CCc1ccccc1)NC(=O)CN(C)Cc1ccc(F)cc1 (centres undefined) | -6.8% | 3.4% | -12.0 | -0.6% | ? | -11.6%
SMILES | DT40 TDP1 CPT | TGFb SMAD3 inh | IL1B secr inh | S-ASM inh | TDP1 cell noCPT | HepG2 viability
CCOC(=O)c1c(NC(C)=O)sc2c(OCCN(CC)CC)c(Br)ccc12 | ? | -0.8% | -3.5 | -4.0% | ? | -2.9%
O=C(CSc1nnc(CNC(=O)c2c(F)cccc2F)o1)c1ccccc1 | 0.9% | ? | 10.8 | -0.1% | -3.7% | -23.5%
COc1ccc(S(=O)(=O)Nc2cccc3c2O[C@H](CN(C)S(=O)(=O)c2cn(C)cn2)[C@@H](C)CN([C@H](C)CO)C3=O)cc1 | 12.4% | 0.0% | 8.7 | 1.1% | -10.3% | 6.3%
O=S(=O)(c1ccccc1)c1cnn(-c2ccccc2)c1-c1ccc(F)cc1 | -16.0% | ? | -2.7 | -6.9% | -1.7% | -17.3%
Cn1c(=O)c2c(nc(Br)n2Cc2ccc3ccccc3c2)n(C)c1=O | 20.6µM* | -9.4% | -28.8 | -13.6% | ? | -8.1%
CC(=O)NCCc1c(C)n(Cc2ccccc2)c2ccccc12 | 6.9% | 28.3% | -15.3 | -0.8% | -16.9% | -13.5%
COc1cccc(NC(=O)Nc2cccc(-c3cn4cccnc4n3)c2)c1 | . | -2.3% | . | . | . | -20.9%
COc1ccc(-c2ccc(=O)n(CC(=O)NCCc3ccccc3)n2)cc1 | 8.1% | 2.1% | . | . | -2.1% | -0.6%
Cc1ccc(C)c(Nc2nc(NCc3ccco3)nc3nccnc23)c1 | ? | 2.3% | . | . | ? | -3.0%
COc1ccc(C2CC(=O)c3cnc(NC(=O)c4ccco4)nc3C2)cc1 (centres undefined) | -6.9% | -6.6% | i | 0.4% | -20.1% | -10.5%
COC(=O)c1ccc2nc(-c3ccc(OC)c(OC)c3)c(Cc3cccc(F)c3)n2c1 | 11.6µM* | . | 18.3 | . | 13µM* | .
O=C(NC1(C(F)(F)F)OCCO1)c1ccc(F)cc1 | -0.5% | -4.1% | -2.0 | -0.6% | -7.2% | -17.8%
Cc1cc(Br)cn2c(Cc3ccsc3)c(C(C)(C)C)nc12 | ? | -9.5% | 12.3 | . | 25.9µM* | -29.6%
COc1ccccc1CNC(=O)CCC(=O)N1CC(C)Sc2ccccc21 (centres undefined) | 18.4µM* | -13.3% | -27.6 | -5.1% | ? | -38.8%
O=C1CCCN1CCCNc1ccc2nnc(CCC(=O)N3CCN(c4ccc(F)cc4)CC3)n2n1 | -29.6% | 3.2% | ? | -1.3% | -28.7% | 2.1%
Cc1ccc(S(=O)(=O)NNc2c3ccccc3nc3ccc(Cl)cc23)cc1 | 23.1µM* | 2.8% | -22.7 | . | 8.2µM* | -0.5%
Cc1ccc(SCCN2CCN(CCc3ccccc3)CCC2=O)cc1 | 16.4µM* | ? | -1.0 | 9.4% | 16.4µM* | -20.8%
